# Measurements reported in PubChem BioAssay (NCATS).
# Where “and” joins values, the source holds several entries; their conditions need not be identical. Equal values may be shown once. Records with an inconclusive call do not appear. Unmarked numbers belong to inactive results. Calls of active or inactive are those of the source. The call rests on the fitted dose curve; in most records, active means well fitted curve in the direction sought with a large enough effect; inconclusive means small, poorly fitted or top-dose-only effect, or another doubt; inactive means no such curve, though single readings can be large; an effect the other way counts as inactive or inconclusive.
# Assay: qHTS assay to identify small molecule inhibitors of chordoma cells - UCH-2 (AID 1259356); further: on the % scale 0 is the no-effect control and ±100 the full control effect
# Settings: UCH-2 chordoma viability, CellTiter-Glo ATP luminescence, 48 h; series mostly up to 46.1 µM; activity change, negative = inhibition: at the top concentration
row,Compound,"activity change, negative = inhibition"
1,COC(=O)C1=CCCN(C)C1,-15.3%
2,NC(=O)CN1CCCC1=O,12.6% [at 20.6 µM]
3,COc1ccc(C(=O)N2CCCC2=O)cc1,-9.79%

# Assay: P-glycoprotein substrates identified in KB-3-1 adenocarcinoma cell line, qHTS therapeutic library screen (AID 1346986); further: nearly all actives have a fitted effect of over 60% in size
# Settings: KB-3-1 parental cells viability, CellTiter-Glo, 72 h; at 44.5 µM (top of the series)
# In short: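 In 1536-well format, 500 cells/well received pinned compound titrations and were incubated 72 h, 5% CO2. Viability was read by CellTiter-Glo; cytotoxic if AC50 < 10 uM and efficacy >50%.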
row,Compound,outcome
1,CC[C@H]1C[C@H]2[C@@H]3CCC4=CC(=O)CC[C@@H]4[C@H]3CC[C@]2(C)[C@H]1O,inactive
2,COc1ccc2c(C(=O)c3ccc(Cl)cc3)c(C)n(CC(=O)O)c2c1,inactive
3,O=C(N[C@H]1N=C(c2ccccc2F)c2cccc3c2N(CC3)C1=O)c1cc2ccccc2[nH]1,inactive

# Assay: P-glycoprotein substrates identified in KB-8-5-11 adenocarcinoma cell line, qHTS therapeutic library screen (AID 1346987); further: nearly all actives have a fitted effect of over 65% in size; further: potency means the concentration at half of the fitted maximal effect; on activity change, negative = cytotoxicity: on the % scale 0 is the no-effect control and ±100 the full control effect
# Settings: KB-8-5-11 (P-gp overexpressing) viability, CellTiter-Glo, 72 h; series mostly up to 44.5 µM; activity change, negative = cytotoxicity: at the top concentration
# In short: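 Compounds are pinned in dose-response onto KB-8-5-11 cells (500 cells/well, colchicine-free medium) and left 72 h at 37 degree C. CellTiter-Glo luminescence then yields AC50 values.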
Compound,outcome,Potency,"activity change, negative = cytotoxicity"
CCOC(=O)NC(C)(C)Cc1ccc(Cl)cc1,inactive,,
CCC(OC(C)=O)C(CC(C)NC)(c1ccccc1)c1ccccc1 (stereo unspecified),,20 µM (active),
CN(C)CCc1c[nH]c2ccccc12,,,4.37% [at 163 µM]
COC(=O)C1=CCCN(C)C1,,inactive,
COc1ccc(OC)c(CC(C)N)c1 (stereo unspecified),,,-17% [at 93.4 µM]
C[C@H]1CNCCc2ccc(Cl)cc21,,,-0.461%
NC1(c2ccccc2)CCCCC1,,,-2.8% [at 93.4 µM]
O=C(CCl)c1ccc(Cl)cc1Cl,,2.91 µM (active) and 11.2 µM (active),
Oc1ccc([C@H]2CNCc3c2ccc(O)c3O)cc1O,,,-5.22%
CN(C)CCc1c[nH]c2cccc(O)c12,,,-18.1% [at 93.4 µM]
Cc1nnc2n1-c1sc(CCc3ccc(CC(C)C)cc3)cc1C(c1ccccc1Cl)=NC2C (stereo unspecified),,14.6 µM (active),
C[C@]12CC[C@H]3[C@@H](CCC4=CC(=O)CC[C@@H]43)[C@@H]1CC[C@@H]2O,,2.91 µM (active) and 5.8 µM (active),
COc1cc(CC(C)N)c(OC)cc1Br (stereo unspecified),,inactive,
COc1cc(CC(C)N)cc2c1OCO2 (stereo unspecified),,,-12.8% [at 93.4 µM]
CC1N=C(N)OC1c1ccccc1 (stereo unspecified),,,-2.73% [at 93.4 µM]
